# Inconclusive results are not listed. Some compounds were tested as several samples or in several runs, with calls that do not always agree. Calls of active or inactive are those of the source. How the source made its calls: active means hit-call score of the fitted dose curve at least 0.9, where 1 is the maximum; inconclusive means response in the unintended direction; inactive means score below 0.9.
# Legend:
# [1] = ATG_XTT_Cytotoxicity: Cytotoxicity Assessment in the Attagene TRANS-FACTORIAL HepG2 Assay (AID 2283584);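 on AC50: XTT signal for cell number as viability in transfected HepG2 cells; cells exposed to compound for 24 h before reading; active means loss of viability signal versus DMSO baseline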
# Summary of the method: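 Transfect HepG2 with GAL4-UAS reporter units, dose compound, incubate 24 h, then measure viable cell number by XTT. Fit concentration response against DMSO baseline.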
# [2] = TOX21_p53_BLA_p2_viability: Viability Assessment in the Tox21 HCT-116 p53 Agonism Beta-lactamase Assay, Phase 2 (AID 2283591);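 further: compound exposure lasted 16 h at 37 °C; actives lower the ATP signal meaning cytotoxicity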
# Summary of the method: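 Cytotoxicity readout: CellTiter-Glo ATP luminescence, 30 min at room temperature, after the beta-lactamase read. Cells were HCT116 exposed 16 h at 37C to compounds pin-transferred at 217-fold dilution from DMSO stocks.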
Structure (SMILES),outcome [1],outcome [2],AC50 [1],AC50 [2]
CC(C)OC(=O)Nc1ccccc1,inactive,inactive,,
N#Cc1ccccn1,inactive,inactive,,
CC(C)C1CCC(Cc2ccc(Cl)cc2)C1(O)Cn1cncn1 (centres undefined),inactive,,33.2 µM (active),53.1 µM (active)
Clc1nc(Cl)nc(Cl)n1,inactive,inactive,,
COP(=S)(OC)Oc1ccc(S(=O)(=O)N(C)C)cc1,inactive,inactive,,
CCOC(=O)/C=C(C)/C=C/C[C@@H](C)CCCC(C)C,inactive,inactive,,
CNC(=O)O/N=C/C(C)(C)S(C)=O (centres undefined),inactive,inactive,,
Nc1cccc2ccccc12,inactive,inactive,,
CC(=O)OC(c1ccccc1)C(Cl)(Cl)Cl (centres undefined),inactive,inactive,,

# Source: PubChem BioAssay (EPA / NIEHS)
